Sampled rows, rich in hits. Any-hit rate of the full collection: about 19%.
DT40 TDP1 CPT: DT40-hTDP1 cell growth loss with CPT; AID 686979; chicken DT40 Tdp1-/-;hTDP1 cells + 20 nM CPT, ATP luminescence, 48 h; hit rate 12% among 420,000; Potency, µM (series often up to 46.2 µM), without a hit: top-dose activity change, negative = growth inhibition, hits mostly inhibitors; note: potency is the fitted concentration of half-maximal effect; nearly all actives have a fitted effect of over 55% in size
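Cell growth measured by CellTiter-Glo luminescence after a minimum 48 h, 37 C compound exposure with 20 nM CPT in Tdp1-knockout DT40 cells stably expressing hTDP1, seeded 400/well; qHTS titration format.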
HT1080-NT tox: kills 2HG-producing HT-1080-NT fibrosarcoma cells | HT-1080-NT fibrosarcoma viability, CellTiter-Glo ATP luminescence, 48 h | Potency, µM (doses to about 46.1 µM), for inactives: top-dose activity, negative = less viability, most hits filed as cytotoxic | hit rate 1.6% among 360,000 | AID 686970;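 note: NT is the 2HG producing partner of a matched IDH1 knockdown line; potency is the fitted concentration of half-maximal effect; 0% = DMSO-treated cells and -100% = media-only wells without cells; nearly all actives have a fitted effect of over 55% in size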
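Fibrosarcoma NT cells, 750 per well in 5% FBS RPMI, were exposed to compound for 48 hours. Viability: CellTiter-Glo luminescence.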
TDP1 cell noCPT: qHTS for Inhibitors of human tyrosyl-DNA phosphodiesterase 1 (TDP1): qHTS in cells in absence of CPT. DT40 Tdp1-/- hTDP1 cells, no CPT, ATP luminescence, 48 h. Potency, µM (series often up to 46.2 µM), for the others: top-dose activity change, negative = growth inhibition, usual class: inhibitors. hit rate 15% among 420,000. AID 686978, 2013; note: potency is the fitted concentration of half-maximal effect; nearly all actives have a fitted effect of over 55% in size
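Camptothecin absent (DMSO only). Human TDP1-complemented DT40 knockout cells, 400 cells/well, 37 °C for minimum 48 hr; ATP measured via CellTiter-Glo, 30 min dark incubation, luminescence.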
HT1080 IDH1KD tx: HT-1080 IDH1 knockdown cell toxicity (counter line). AID 686971. HT-1080 IDH1 knockdown viability, ATP luminescence, 48 h. hit rate 2% among 360,000. Potency, µM (titrated, usually from 46.1 µM), without a hit: top-dose activity, negative = toxicity, actives largely listed as cytotoxic;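 note: potency is the fitted concentration of half-maximal effect; 0% = DMSO wells and -100% = cell-free medium wells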
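Assay cells: HT-1080 with IDH1 knockdown, 750 per well, RPMI/5% FBS. Exposure: 48 h at 37 °C following 2 h pre-incubation. Read: CellTiter-Glo luminescence; fitted concentration-response, curve class assigned.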
IL1B secr inh: blocks inflammasome-driven IL-1 beta release. THP-1 LPS/ATP IL-1B secretion, AlphaLISA, 16 h; stronger effect = lower value. activity change, % at 57.5 µM. AID 743279. hit rate 4.7% among 360,000; in the data active = activity change below about -50%; inconclusive = mostly about -30% to -49%
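THP-1 cells pretreated 1 hr with compounds (up to 57.5 uM final), then stimulated with LPS (250 ng/mL final) plus ATP (1.25 mM final); secreted IL-1B measured by AlphaLISA after 16 hr, decreased signal indicating inhibition.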
ELG1 DNA repair: blocks ELG1-dependent DNA repair in HEK293T cells; Potency, µM (highest dose often 46.1 µM), without a hit: top-dose activity change, negative = inhibition, most hits filed as inhibitors; AID 504467; hit rate 2.3% among 330,000; HEK293T ELG1-luciferase reporter, luminescence, 16 h; DNA damage induced by 5-fluorouridine; note: potency is the fitted concentration of half-maximal effect; nearly all actives have a fitted effect of over 55% in size
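Overnight (16 hr) co-exposure of 2,000 cells/well to 5-fluorouridine and compound at 37 °C preceded detection. Luciferase was quantified via ONE-Glo luminescence; loss of signal denotes inhibition.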
* hit, by the source's call; ? = inconclusive; / = no result given; [ ] = dose if it differs, or a comment. Unless noted, calls come from the whole dose curve; as a rule, active = well fitted curve in the direction sought with a large enough effect; inconclusive = small, poorly fitted or top-dose-only effect, or another doubt; inactive = no such curve, though single readings can be large; an effect the other way counts as inactive or inconclusive. Unless noted, % is set by controls: 0 for no effect and ±100 for the full control effect.

SMILES | DT40 TDP1 CPT | HT1080-NT tox | TDP1 cell noCPT | HT1080 IDH1KD tx | IL1B secr inh | ELG1 DNA repair
O=C(NCc1cccc(F)c1)c1cccc(OC2CCN(C(=O)C3CC3)CC2)c1 | ? | -21% | 18µM* | -11% | 0 | ?
COc1cccc(CNC(=O)CCC2CCCN(C(=O)c3ccoc3)C2)c1 (stereo not given) | 10% | 11% | -26% | -1% | 13 | 6%
O=C(NCCc1c[nH]c2ccccc12)C(=O)NCC1OCCCN1S(=O)(=O)c1cc(F)ccc1F (stereo not given) | -25% | 10% | ? | -5% | 0 | 21µM*
O=S(=O)(Nc1nc(SCc2ccc(Cl)cc2)n[nH]1)c1ccc(F)cc1 | ? | ? | ? | ? | -59* | 4%
COc1ccc(C(=O)C2CCCN(Cc3cnc(N4CCOCC4)s3)C2)c(OC)c1 (stereo not given) | -17% | -10% | 16µM* | -12% | 23 | ?
COc1cc2c(cc1OC)C(c1ccccc1)N(C(=O)c1ccccc1F)CC2 (stereo not given) | -22% | -15% | ? | -7% | -19 | -27%
COc1ccc(N(Cc2cc3cc(OC)ccc3[nH]c2=O)C(=O)c2cccnc2)cc1 | 16µM* | 8% | 23µM* | -9%[9.24 µM] | -13 | -4%
COc1cccc(Nc2nc(C(C)N)cs2)n1 (stereo not given) | 13µM* | ? | ? | -8% | -18 | /
Cc1cccc(CSc2nc3ccccc3c(=O)n2C)c1 | ? | -13% | 18µM* | ? | 40 | 9%
COc1ccc(OC)c(S(=O)(=O)N2CCC(C(=O)N3CCCC3)CC2)c1 | 10% | 7% | 14% | -7% | -14 | -3%
NC(=O)C12CCCC(Br)(CCC1)C2 | 17% | 0% | -5% | 14% | -63* | 1%
Nc1c(Cl)cc(C=O)cc1Cl | 15% | / | 6% | / | / | /
CNS(=O)(=O)c1cc(-c2nnc(Nc3cc(C)ccc3C)c3ccccc23)ccc1C | 21µM* | / | 21µM* | / | / | /
COc1cc(=O)n2c(c1C(=O)NCc1ccco1)CCN(C(=O)c1ccccc1-c1ncc[nH]1)CC2 | 22% | / | -2% | / | / | /
O=C(Cn1c(C(=O)N2CCc3ccccc3C2)cc2sccc21)c1ccccc1 | 29µM* | ? | ? | -21% | ? | ?
O=C(N/N=C/c1ccc(Cl)cc1)c1cc2c(s1)-c1ccccc1CC2 | 3.7µM* | ? | 5.2µM* | ? | 15 | -10%
COc1cc2ccccc2cc1C(=O)Nc1ccc(Cl)c(-c2nc3ccccc3o2)c1 | ? | / | 23µM* | / | / | /
Cc1cc(C=C2C(=O)c3ccccc3C2=O)c(C)n1-c1ccc(C(=O)O)cc1 | -13% | 0% | -17% | 5% | -56* | -12%
CCOc1cccc2cc(-c3nc(-c4ccccc4C)no3)c(=O)oc12 | -14% | / | ? | / | / | /
Cc1ccc(Cn2c(=O)n(CCc3ccccc3)c(=O)c3sc4ccccc4c32)cc1 | 4% | / | 11% | / | / | /
CCOc1ccc(NC(=O)Cn2c(=O)n(Cc3ccco3)c(=O)c3ccc(C(=O)NC4CCCC4)cc32)cc1 | ? | / | -27% | / | / | /
CCc1nnc(SCC(=O)Nc2ccc(F)cc2)o1 | 1% | -18% | 20% | 1% | 29 | -12%
C/C(Cl)=C/Cc1c(C)[nH]c2c(ccc3ccccc32)c1=O | ? | 2% | 23µM* | 7% | -5 | 21%
CC1=C(c2ccc(C)cc2)S(=O)(=O)N(Cc2ccc(C(=O)Nc3ccc(F)cc3C)cc2)C1=O | 5.8µM* | / | 5.2µM* | / | / | /
CC(=O)Nc1ccc(Nc2nc3c(S(=O)(=O)c4cccc(Cl)c4)nnn3c3ccsc23)cc1 | ? | / | -15% | / | / | /
SMILES | DT40 TDP1 CPT | HT1080-NT tox | TDP1 cell noCPT | HT1080 IDH1KD tx | IL1B secr inh | ELG1 DNA repair
CNc1nc(SCc2ccccc2Cl)nc2c1CCCC2 | ? | ? | ? | 33µM* | -18 | ?
CCc1ccc(C(=O)c2cn(CC(=O)Nc3ccc4c(c3)OCCO4)c3ccc(F)cc3c2=O)cc1 | -20% | / | -18% | / | / | /
CCOC(=O)C1=CCN(S(C)(=O)=O)C1c1ccc(C)cc1 (stereo not given) | -5% | 15% | -14% | 20% | -5 | /
COc1ccccc1N1CCN(C2CCCN(S(=O)(=O)c3ccc(C)cc3)C2)CC1 (stereo not given) | ? | -2% | ? | 1% | -7 | -1%
CCOC(=O)C1Nc2ccc(C(F)(F)F)cc2C2c3ccccc3CC12 (stereo not given) | 18µM* | ? | 16µM* | ? | -99* | /
CCOc1cccc(-c2cc(C(=O)N/N=C/c3ccc(OC)c(CN4CCOCC4)c3)c3ccccc3n2)c1 | 18µM* | ? | 16µM* | ? | -24 | 23µM*
CC1(NC(=O)Cc2c(F)cccc2Cl)CCS(=O)(=O)C1 (stereo not given) | 6% | 17% | 1% | 5% | 20 | 15%
C=Cc1ccc(CSc2nc(-c3ccc(OC)cc3)nc3c2Cc2c(CO)cnc(C)c2O3)cc1 | 5.8µM* | / | 5.2µM* | / | / | /
COc1cc(C2(c3ccc(O)c(OC)c3)C(=O)N(C)c3ccc(C)cc32)ccc1O | -7% | -12% | ? | -3% | 7 | /
COc1ccc(CCNC(=O)Nc2nc(CN)cs2)cc1OC | ? | 0% | -22% | 3% | 1 | /
CCOCc1c(C(=O)OCC(=O)NCc2ccc(F)cc2)oc2ccccc12 | 3% | 4% | -22% | 5% | -14 | 8%
Cc1oc(=O)c(NC(=O)c2ccccc2)cc1C(N)=O | 24% | -18% | -2% | -4% | 19 | 1%
CCOc1ccc(CNCc2c(C(=O)O)c(C)n(Cc3ccc(C)cc3)c2C)cc1 | ? | / | 18µM* | / | / | /
O=C(c1cc(C(=O)N2CCOCC2)c2nc3ccccc3n2c1)c1ccccc1O | ? | 24% | ? | 0% | 0 | 8%
CN(C)S(=O)(=O)c1ccc(C(=O)NCC(=O)N/N=C/c2ccco2)cc1 | -3% | 19% | 16% | 22% | -19 | 2%
COc1ccc(-n2nc([N+](=O)[O-])c(=NCc3ccc4c(c3)OCO4)n2O)cc1 | ? | -2% | 18µM* | -1% | ? | ?
CCCCC(c1nnnn1CCOC)N1CCN(C(=O)c2ccco2)CC1 (stereo not given) | 18µM* | 0% | -17% | 3% | 19 | 16%
Cc1nc(C(=O)N2CCCC(N3CCN(c4ccc(F)cc4)CC3)C2)cs1 (stereo not given) | 21µM* | -1% | 15µM* | 7% | 54 | /

Screening data (PubChem BioAssay)
